IMPase Li inh: cell-permeable IMPase inhibitors with lithium potentiation. CHO-M1 cells, IP1 TR-FRET (IP-One), carbachol + lithium. Potency, µM (doses to about 59.4 µM), for the others: at the top dose activity, negative = IMPase inhibition, actives largely listed as inhibitors. 210,000 compounds, 0.35% hits; active means well fitted curve in the direction sought with a large enough effect; inconclusive means small, poorly fitted or top-dose-only effect, or another doubt; inactive means no such curve, though single readings can be large; an effect the other way counts as inactive or inconclusive;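 further: IP1 builds up when IMPase is blocked and the TR-FRET signal falls; potency means the concentration at half of the fitted maximal effect; plate controls were basal vehicle for no effect and high inhibitor control for full effect; nearly all actives have a fitted effect of over 50% in size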
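Test compounds were applied to CHO-M1 cells previously cultured for 16–30 h at 2000 per well. A small lithium amount accompanied them; after 30 min at 37C, IP1 was quantified by TR-FRET.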
PNC assembly inh: inhibitors of perinucleolar compartment assembly. PC3M PTB-GFP, PNC prevalence imaging, 16 h; active compounds read low. activity change (PNC), negative = inhibition, % at 10 µM. 140,000 compounds, 3.1% hits;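 active means readout at or below -70, meaning at least 70% loss of cells showing the perinucleolar compartment, a nuclear body marking cancer cells; inconclusive means readout between -30 and a set limit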;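 further: plate controls were DMSO wells for no effect and camptothecin positive control wells for full effect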
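Read-out is percentage of cells bearing a perinucleolar compartment, from automated 20x imaging of fixed, Hoechst-stained PC3M PTB-GFP cells. Cells were seeded 4 h, then exposed 16 h to compound (23 nl of library stock) in duplicate plates.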
12-hLO inh: blocks human 12-lipoxygenase activity; P18054; purified 12-hLO, xylenol orange hydroperoxide absorbance; Potency, µM (titrated, usually from 57.1 µM), for inactives: at the highest dose activity change, negative = inhibition, hits mostly inhibitors; 150,000 compounds, 0.12% hits; active means well fitted curve in the direction sought with a large enough effect; inconclusive means small, poorly fitted or top-dose-only effect, or another doubt; inactive means no such curve, though single readings can be large; an effect the other way counts as inactive or inconclusive; further: potency means the concentration at half of the fitted maximal effect; nearly all actives have a fitted effect of over 55% in size
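150 nM 12hLO, 25 mM Hepes pH 7.0 + 0.01% Triton X-100; cpd preinc 15 min RT; 40 uM arachidonic acid, 30 min RT; Fe-XO 30 min; A573/A405 ratio as read-out.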
HPGD block: HPGD (human) dehydrogenase inhibition | purified HPGD, NADH fluorescence kinetic, PGE2 substrate | Potency, µM, for inactives: at the highest dose activity change, negative = inhibition, most hits filed as inhibitors | 150,000 compounds, 4.3% hits; further: potency means the concentration at half of the fitted maximal effect
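20 nM HPGD preincubated 15 min at room temperature with compound in 50 mM Tris-HCl pH 8, 0.01% Tween 20. Started with 1 mM NAD+ and 30 uM prostaglandin E2; NADH fluorescence (360/450 nm) read 5 times over 30-s intervals, last minus first.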
IMPase inh: IMPase inhibition in cells | CHO-M1 cells, IP1 accumulation, HTRF TR-FRET ratio | inhibition (IP1 accumulation), % at 46.1 µM | 120,000 tested, under 10 active; active means well fitted curve in the direction sought with a large enough effect in the signal ratio, not every such curve was filed as active; inconclusive means small, poorly fitted or top-dose-only effect, or a change in a side signal; inactive means no such curve, though single readings can be large or run the other way; the % refers to the signal ratio;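 further: cells stimulated with carbachol in lithium chloride buffer; plate controls were DMSO basal wells for no effect and reference inhibitor wells for full effect; higher means more IMPase inhibition seen as more IP1 and lower FRET ratio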
Target sequence (P97697 whole entry, looked up): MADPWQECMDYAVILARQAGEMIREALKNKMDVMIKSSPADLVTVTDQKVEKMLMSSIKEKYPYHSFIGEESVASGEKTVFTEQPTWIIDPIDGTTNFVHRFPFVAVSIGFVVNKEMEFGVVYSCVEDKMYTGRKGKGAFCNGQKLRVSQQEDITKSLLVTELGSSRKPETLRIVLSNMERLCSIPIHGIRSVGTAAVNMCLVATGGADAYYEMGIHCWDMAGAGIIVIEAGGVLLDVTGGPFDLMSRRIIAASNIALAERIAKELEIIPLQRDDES
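Cellular IMPase inhibition is scored as a rise in cytosolic IP1, detected by competitive TR-FRET between d2-labelled IP1 and a europium anti-IP1 antibody. M1-expressing CHO cells were stimulated with carbachol for 30 min at 37C, with lithium (50 mM LiCl) present in the buffer.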
ALDH1A1 block: blocks purified human ALDH1A1 activity | P00352 | Purified ALDH1A1, NADH fluorescence, propionaldehyde substrate | Potency, µM (doses to about 75.3 µM), without a hit: top-dose activity, negative = inhibition, hits mostly inhibitors | 220,000 compounds, 7.3% hits;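 further: potency means the concentration at half of the fitted maximal effect; plate controls were no enzyme wells and a reference inhibitor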
Target sequence (P00352 whole entry, looked up): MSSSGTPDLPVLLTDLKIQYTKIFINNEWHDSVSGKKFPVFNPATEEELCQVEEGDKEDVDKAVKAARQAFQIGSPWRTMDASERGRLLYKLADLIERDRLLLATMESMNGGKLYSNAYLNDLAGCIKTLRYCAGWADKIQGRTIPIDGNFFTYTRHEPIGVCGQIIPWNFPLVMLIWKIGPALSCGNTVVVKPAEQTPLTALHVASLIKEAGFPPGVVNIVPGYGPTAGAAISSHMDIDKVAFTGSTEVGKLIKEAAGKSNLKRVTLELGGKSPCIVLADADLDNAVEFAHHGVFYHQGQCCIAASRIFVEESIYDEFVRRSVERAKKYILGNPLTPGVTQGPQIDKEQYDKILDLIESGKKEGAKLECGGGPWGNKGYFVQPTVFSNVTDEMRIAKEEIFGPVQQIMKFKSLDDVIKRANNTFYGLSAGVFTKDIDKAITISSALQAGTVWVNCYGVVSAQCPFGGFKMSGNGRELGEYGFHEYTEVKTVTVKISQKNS
* hit, by the source's call; ? = inconclusive; . = no result shown; [ ] = dose if it differs, or a comment. Most compounds without a hit are left out; they make up all but 11% or so of the library. Unless noted, the call rests on the fitted dose curve; in most records, active means well fitted inhibition curve with a large enough effect (not every such curve was filed as active); inconclusive means small, poorly fitted or top-dose-only effect, or another doubt; inactive means no such curve, though single readings can be large or run the other way. Unless noted, on the % scale 0 is the no-effect control and ±100 the full control effect.

SMILES	IMPase Li inh	PNC assembly inh	12-hLO inh	HPGD block	IMPase inh	ALDH1A1 block
CCOC(=O)C1(C)/C(=N/Nc2ccccc2Cl)C(=O)C(=O)N1c1ccccc1 (stereo unspecified)	48%[38.3 µM]	-24	?	40µM*	7	0.22µM*
Cc1noc(C)c1-c1ccc2ncnc(NCc3cccs3)c2c1	6%	.	.	.	.	?
Nc1ccc(N2CCN(c3ccc(F)cc3)CC2)cc1	4%	.	.	.	.	22µM*
C/C(=N\Nc1cccc(Cl)c1)c1ccncc1	13%	.	.	.	.	-16%
O=c1[nH]n(CC2COC3(CCCCC3)O2)c(=O)c2ccccc12 (stereo unspecified)	5%[38.3 µM]	10	-8%	-18%	-6	13µM*
O=C(CSc1ccc(-c2ccc(F)cc2)nn1)N1CCOCC1	-5%	.	.	.	.	0%
O=c1[nH]ncc(N2CCCCCC2)c1Cl	24%	.	.	.	.	10µM*
Cc1cc(=O)n(-c2ccc(C(=O)O)cc2)[nH]1	9%	.	.	.	.	?
CCOc1ccc(OCc2ccc(C(=O)N3CCCC3)o2)cc1	25%[38.3 µM]	26	-3%	?	-2[1.84 µM]	28µM*
O=C1CCCC=C1[C@@H](O)COCc1ccccc1	.	.	.	.	.	-7%[13.5 µM]
CCCC(=O)Nc1sc2c(c1C(=O)OCC)CC(C)(C)OC2	16%	.	.	.	.	?
CCOc1ccc(C(=O)NCC(=O)OCC(=O)N2CCCC2)cc1	4%	.	.	.	.	8%
CS(=O)(=O)N1CCc2cc(-c3csc(NC(=O)Cc4cccs4)n3)ccc21	46%[38.3 µM]	-19	-1%	-14%	15	13µM*
O=C(NCc1ccco1)c1csc2c1CCCCC2	43%[38.3 µM]	-12	10%	6.3µM*	2	?
Nc1nc(SCC(=O)N2N=C3/C(=C/c4ccco4)CCCC3C2c2ccco2)n[nH]1 (stereo unspecified)	25%[38.3 µM]	?	-5%	-4%	-3	?
C=CCNC1=C(Cl)C(=O)N(c2ccccc2Cl)C1=O	-9%[38.3 µM]	18	-14%	-17%	12	25µM*
COC(=O)Nc1ccc(Oc2ccccc2)cc1	16%[38.3 µM]	-93*	-3%	?	-1	0%
O=Cc1ccc(Oc2cc(-c3ccccc3)nc(-c3ccccc3)n2)cc1	-10%	3	0%	-7%	-5	22µM*
COc1ccccc1-n1c(SCC(=O)O)nnc1-c1ccc(S(=O)(=O)N2CCCCC2)cc1	24%[38.3 µM]	?	4%	?	9	13µM*
O=Cc1ccccc1OCCOc1ccccc1C=O	34%	47	-4%	?	25	20µM*
CCOC(=O)CSc1nc2sc3c(c2c(=O)n1-c1ccccc1)CC(C(C)C)OC3 (stereo unspecified)	.	.	.	.	-9	.
COC(C(=O)Nc1ccc(Br)cc1F)c1ccccc1 (stereo unspecified)	2%	.	.	.	.	10µM*
CCCC1=Nc2cc(C(=O)NCc3ccccc3)ccc2Sc2ccccc21	.	.	.	.	18	.
Cn1c(=S)[nH]c2c(c1=O)C(C)(C)Cc1ccccc1-2	1.4µM*	.	.	.	.	8.9µM*
CC(C)c1ccc(COc2ccc(C(=O)N3CCOCC3)cc2)cc1	13%	.	.	.	.	?
SMILES	IMPase Li inh	PNC assembly inh	12-hLO inh	HPGD block	IMPase inh	ALDH1A1 block
CC(=O)OCCNc1cc(Sc2nc3ccccc3[nH]2)c2nonc2c1[N+](=O)[O-]	-11%	-19	-22%	3.2µM*	-3	10%
Cc1ccc(CN2C(=O)N/C(=C\c3ccc(N4CCOCC4)cc3)C2=O)cc1	-2%	-6	-4%	-8%	.	-3%
CN(C)CCCNC(=O)CC(c1ccc(F)cc1)c1ccco1 (stereo unspecified)	-3%[38.3 µM]	?	1%	-4%	-3	5%
O=C(NCc1ccco1)c1cccc(S(=O)(=O)N2CCCCC2)c1	-3%	-100*	-1%	-17%	-8	?
CCCC(=O)Nc1sc(Cc2ccccc2)c(C)c1C(N)=O	18%	.	.	.	.	1.8µM*
CNCc1ccccc1Sc1ccc(O)c(O)c1	5%	5	-8%	18µM*	.	0.56µM*
CC1=C(C(=O)OC(C)C)C(/C=C/c2ccccc2)NC(=O)N1 (stereo unspecified)	3%[38.3 µM]	-16	-1%	-3%	2	-1%
CCC1=C2CC[C@H]3C(=O)N(CC)C(=O)[C@H]3[C@H]2[C@@]2(C)C(=NCCc3c[nH]c4ccccc34)OC(=O)N2C1=O	1%	.	-2%	-9%	.	-2%
CC(C)C(=O)Nc1cccc(NC(=S)NC(=O)c2ccc(Cl)cc2)c1	17%[38.3 µM]	?	?	-8%	7	10µM*
CCOC(=O)CCCOC(=O)c1ccc(S(=O)(=O)N(C)C)cc1	-1%	-100*	-1%	-13%	-5	6%
CN(C)c1ccc(-c2nn3c(-c4ccc(Cl)cc4)nnc3s2)cc1	.	22	-5%	.	15	?
COC(CNC(=O)c1ccc(N2CCc3ccccc32)c([N+](=O)[O-])c1)OC	23%	13	-4%	-26%	10	?
Cc1ccc(N(CCCCN2C(=O)c3ccccc3C2=O)C(=O)c2cccc([N+](=O)[O-])c2)cc1	23%[38.3 µM]	9	-2%	-8%	6	?
O=C(Nc1ccc(NC(=O)c2ccc(Br)cc2)c(Cl)c1)c1ccc(Br)cc1	.	.	.	.	-12	.
CCN(CC)C(=O)Oc1ccc2c(=O)c(-c3ccc(OC)cc3)coc2c1	3%[38.3 µM]	-15	-3%	-7%	3	?
CCCC(=O)Nc1ccc(S(=O)(=O)N2CCOCC2)cc1	2%	?	3%	-4%	-3	3.2µM*
O/N=C(\c1ccc(Cl)cc1Cl)c1ncc(C(F)(F)F)cc1Cl	27%[38.3 µM]	17	-14%	25µM*	3	?
COC(=O)c1c(NC(=O)c2ccoc2C)sc2c1CCC2	?	-109*	-6%	?	?	?
COc1ccc(CNc2ccnc(-c3cccc(C#N)c3)n2)c(OC)c1	26%	.	.	.	.	?
CN[C@]1(C)[C@H]2CC[C@@H](C2)C1(C)C	3%	.	0%[25.6 µM]	5%	4[20.6 µM]	-10%[20.9 µM]
COc1ccc(N(CCCN2C(=O)c3cccc4cccc(c34)C2=O)C(=O)c2cccc(OC)c2)cc1	17%	?	2%	-11%	5	8.9µM*
CCN(CC(=O)Nc1ccc(Br)c(C)c1)CC(=O)NC(C)C	-6%	.	.	.	.	-9%
O=C(c1cc(F)c(F)cc1Cl)N1CCCCC1	8%[38.3 µM]	46	3%	5.6µM*	-4	-1%
CCc1c(C(=O)NNC(=S)NCC(C)C)csc1C	1%[38.3 µM]	28	-14%	-11%	-8	5%
COc1ccc(-n2c(=O)c(-c3cccc(C#N)c3)nc3cnc(N4CCNCC4)nc32)cc1	4%	.	.	.	.	-17%
Cc1ccc2oc(=O)c(/C=C(\O)c3ccccc3)nc2c1	-4%	.	.	.	.	?
Cc1cc(C=O)c(C)n1-c1sc2c(c1C(=O)O)CCCC2	-6%	18	-4%	0%	.	4%

Source: PubChem
